Results: the supplement of paper PMC6555819

How the values were obtained:
Assay in all cases: PBM binding z-score (relative to random genomic background probes); higher = stronger binding; sequences stand for … in GC…GCGATTGACAGCGTAGAATGAAGG
[1] = test system: RARb homodimer (NR concentration 270 nM)
In short: (§1)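 Binding buffer was PBS pH 7.4 with 2% milk, 0.02% Triton X-100, 1 mM DTT, 0.2 mg/mL BSA and 0.4 mg/ml salmon testes DNA. In it, ligand-free nuclear receptor dimers were incubated 1 h on custom Agilent 4×180K protein-binding microarrays carrying double-stranded probes. Antibodies against each partner (one per run) detected binding, and z-scores were calculated against random background probes after regression normalization of scanned fluorescence.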

[2] = test system: RARg:RXRa (NR concentration 270 nM, RXRa partner concentration 90 nM)
In short: as §1

[3] = test system: RARg homodimer (NR concentration 270 nM)
In short: as §1

[4] = test system: RXRa DBDmut IVT, anti-RXR (DBD mutation: RXRa K156A/R161A, NR concentration 90 nM)
In short: as §1

[5] = test system: RXRa homodimer (NR concentration 180 nM)
In short: as §1

[6] = test system: THRa:RXRa (NR concentration 90 nM, RXRa partner concentration 90 nM)
In short: as §1

[7] = test system: THRa homodimer (NR concentration 90 nM)
In short: as §1

[8] = test system: VDR homodimer (NR concentration 270 nM)
In short: as §1

Row | Sequence | PBM binding z-score [1] | PBM binding z-score [2] | PBM binding z-score [3] | PBM binding z-score [4] | PBM binding z-score [5] | PBM binding z-score [6] | PBM binding z-score [7] | PBM binding z-score [8]
1 | ACTTACGGGTCGACGAGGTTATAGCACGCGTATA | 1.57 | 2.39 | 1.72 | 1.2 | 2.93 | 3.05 | 0.75 | 2.03
2 | TATACAGGGTCGAAGGCCAGAGTACGAATGTCGA | 1.26 | 1.87 | 1.72 | 0.491 | 2.32 | 1.16 | -0.382 | 1.23
3 | GCTGCTAGGTCAGGTTGGTTAGCTAACGGGTACG | 2.43 | 2.43 | 3.37 | 0.744 | 0.769 | 1.77 | 0.549 | 0.682
4 | TCAGACAGGTGATGGTAACTCAGGTACGCAGTCG | 0.401 | 0.447 | 0.147 | 0.843 | 0.688 | 0.659 | 0.545 | 0.532
5 | TCTATTAGCTGATTAGGGCAACCGAAACAGCGGA | -0.0375 | 0.212 | 0.313 | 0.509 | 0.233 | 0.211 | -0.143 | -0.58
6 | TCATATAGGTAAACAGGCGAAAGTCCGTAAGTTA | 0.187 | 0.299 | -0.00353 | 1.36 | 0.859 | 0.323 | -0.0757 | 0.216
7 | GCTGCTAGGTCAACTGATGGTTAGCTAAAGCTCG | 3.25 | 4.51 | 5.52 | 1.85 | 2.81 | 2.94 | 0.862 | -0.316
8 | GGAACGACGGCATTCGAGTTGATAGCATGGCGAT | -1.09 | -0.451 | -0.127 | -0.144 | -0.39 | -0.124 | -1.19 | -0.259
9 | CGTCAAAGTTCAAGGTAACGTATCAGAAAGCAGC | 3.97 | 5.22 | 6.45 | 4.52 | 4.44 | 3.06 | 1.44 | 3.38
10 | GCTAGCAGGCCATTTGGGTCACGCAATGACGGGC | 2.27 | 1.79 | 1.75 | -0.208 | 1.68 | 2.54 | 1.19 | 0.28
11 | TCTTGTAGAACAAAGGTTAAGAAAGCCGAAGCCT | 1.45 | 1.55 | 0.851 | 0.724 | 2.32 | 1.05 | -0.79 | -0.438
12 | ACTATCAGTTGACTTAGGGCAACCGATACGACGC | 0.986 | 0.641 | 1.1 | 0.226 | 0.399 | 1.46 | 0.315 | 0.169
13 | AGAACGAGGGCAATGAGTTGATCGCACGGGTGGC | 0.965 | 0.967 | 1.42 | 2.25 | 0.774 | 1.14 | -0.233 | 3.08
14 | ACTTACGGGTCAGCGAGGTTATAGCACGCGTATA | 3.53 | 4.79 | 4.61 | 1.45 | 4.69 | 3.83 | 1.06 | 2.44
15 | TCTTGTAGAGCAGCAGGTTAAGAAAGCTGGCCAA | -0.584 | -0.394 | -0.758 | -0.623 | -0.14 | -0.0931 | -1.03 | -1.08
16 | ATATGTAGGTTACATCCGGGTCCTTCAGGCTATG | 0.958 | 0.862 | 0.764 | 0.474 | 1.07 | 1.51 | 0.753 | 0.68
17 | TGTCAAAGTTCAAAGGTAACCTAAGTATCCACAC | 3.92 | 6.15 | 5.71 | 4.52 | 7.11 | 3.64 | 0.627 | 3.92
18 | ATTTGTAGGTTAAGGGTCATTCAGGTTGGTTCGC | 3.97 | 5.34 | 4.15 | 2.49 | 6.91 | 3.76 | 2.55 | 5.33
19 | GCTAGCTGGTCAGTAAAAGGTCACACACCGGTCG | 4.99 | 5.88 | 4.93 | 0.376 | 5.62 | 3.34 | 1.36 | 1.37

Row | Sequence | PBM binding z-score [1] | PBM binding z-score [2] | PBM binding z-score [3] | PBM binding z-score [4] | PBM binding z-score [5] | PBM binding z-score [6] | PBM binding z-score [7] | PBM binding z-score [8]
20 | GCTATTCGTTGAAAGGGCAACCGAATGATTCTCG | 1.85 | 1.23 | 1.21 | 0.319 | 0.916 | 0.348 | -0.335 | -0.329
21 | CCAGACAGGTGAAAGGTAACTCATTCTGGTACGC | 0.992 | 1.41 | 0.877 | 0.192 | 2.12 | 1.13 | 0.167 | 0.0322
22 | CGTCGAAGGTCAGAGAGGTCAGTGAATGCCGAGT | 5.14 | 6.51 | 7.29 | 2.6 | 5.68 | 3.85 | 1.32 | 5.14
23 | CGTCCAAGGTCAATGCTAGGTTAGTGAAAGCATT | 2.54 | 6.12 | 6.16 | 3.86 | 4.75 | 3.91 | 2.27 | 2.58
24 | CCTGCTAGGTCAATGGTCATCTAAAGCAGCTCGC | 2.97 | 3.73 | 4.61 | 1.79 | 2.51 | 2.23 | 0.612 | 0.333
25 | ATCTCTAGGTTAGACTCAGTTCAGTGAAGAACGC | 1.37 | 1.4 | 1.14 | 1 | 0.687 | 1.52 | 1.21 | 2.48
26 | CTCGAAAGGTCGTGCTCAGGTGATTATACCAAAC | 2.98 | 4.97 | 4.05 | 2.27 | 4.89 | 3.89 | 1.39 | 1.25
27 | TAGCCTAGGCCATGCGGGCCAGTATAGTGTCGGC | -0.484 | -0.409 | -0.0767 | -1.68 | -0.471 | -0.614 | -1.02 | -1.02
28 | CTAACAAGGTGAACAAGGTCGTTGATTACTATTC | 1.94 | 1.79 | 1.76 | 1.6 | 1.84 | 3.24 | 1.84 | 2.19
29 | CCTAGCATGCCAGGGTCACTCAAGCATTTCGCTT | 2.54 | 2.81 | 2.01 | 0.413 | 3.35 | 2.95 | 1.01 | 0.827
30 | TCGAGTATGTTACCAATGGGGCATTCAGCTTTCT | -0.135 | -0.111 | -0.492 | 0.904 | -0.0794 | -0.318 | -0.731 | -0.375
31 | TCTTGTAGATCAAGCAGATTAAGAAAGCCTGAGT | -0.625 | -0.157 | -0.298 | 0.446 | 0.2 | -0.439 | -0.521 | -0.466
32 | CCTATTAGTTGACCATAAGGGCAACCCAAGCTCG | 2.32 | 1.44 | 1.19 | 0.764 | 0.835 | 2.07 | 1.53 | 1.28
33 | CCAGACAGGTGAGAAGGTAACTCTGCCTCGATTA | 0.53 | 0.418 | 0.366 | 0.11 | 0.281 | 0.348 | 0.0664 | -0.0879
34 | GCTGCTAGGTCAGGCTGGTCAGCTAACGGGTACG | 2.55 | 2.75 | 4.34 | 0.391 | 1.07 | 1.63 | 0.201 | -0.177
35 | CCTAGTTGGTCAAGATCACACACGCTATAGGTAC | 0.785 | 0.893 | 1.22 | 0.493 | 0.581 | 0.0913 | 0.528 | 0.699
36 | GCGACTGGGGCAAAGCAGGTTACCATTAGGTTGG | 0.874 | 0.369 | 0.722 | -0.196 | 0.428 | 2.77 | -0.429 | -0.578
37 | TTACCAAGGTGAAAGTTCGTTGATGCACGCCTTG | 1.67 | 2.35 | 1.2 | 1.14 | 2.86 | 2.41 | 0.508 | 2.05
38 | ATATGTAGGTTATATCCGGGTCATTCAGGCTATG | 2.73 | 3.85 | 1.81 | 1.22 | 2.84 | 3.82 | 2.73 | 3.33

Row | Sequence | PBM binding z-score [1] | PBM binding z-score [2] | PBM binding z-score [3] | PBM binding z-score [4] | PBM binding z-score [5] | PBM binding z-score [6] | PBM binding z-score [7] | PBM binding z-score [8]
39 | CTCGAAAGGTCGGTTTAGGTGAGTATACGGATAA | 1.77 | 2.33 | 2.31 | 1.26 | 1.8 | 4.51 | 0.786 | 1.04
40 | TCATATAGGTAAAACAGGTGAAAGTCGGCATCTA | 0.437 | 0.572 | 0.226 | 1.71 | 1.1 | 0.827 | 0.0853 | -0.37
41 | TAGCCTAGGTCATGCGGGCCAGTATTGTGTCGGC | 3.12 | 3.74 | 4.11 | 0.382 | 2.52 | 3.05 | 1.08 | 0.379
42 | TATCCTAGGTCATGGGCCAGTATACCACGCGAAC | 3.35 | 4.47 | 5.04 | 0.933 | 3.99 | 3.54 | 2.41 | 1.05
43 | CCTTACGGGTCAAGAGGTTATAGCACGACGAGCG | 3.87 | 6.11 | 4.75 | 0.748 | 6.11 | 2.92 | 0.0618 | 1.17
44 | CCTAGCAGTCCAGGGTCACTCAAGCATTTCGCTT | 2.5 | 2.77 | 2.03 | 1.07 | 3.27 | 2.95 | 1.64 | 1.7
45 | TCGAGTAGGTTACCAATGGCGCATTCAGCTTTCT | 0.00418 | 0.036 | 0.0712 | 0.461 | 0.351 | -0.246 | -0.453 | -0.613
46 | CCTTACGGGTCACGACGTTATAGCACGACGAGCG | 3.34 | 5.56 | 5.15 | 0.951 | 6.26 | 2.99 | 0.181 | 0.722
47 | CCTCGGAGGACAGAAGGTCAGCGCTGTCCGCTTT | 4.09 | 4.02 | 3.84 | 0.468 | 2.54 | 2.57 | -0.027 | 0.0447
48 | CCTTACGGGTCACCAGGTTATAGCACGACGAGCG | 3.75 | 5.68 | 5.33 | 0.805 | 6.06 | 3.45 | 0.878 | 1.09
49 | AGTCAAAGTTCACTAGGTAACGGAAGATTCAGCT | 3.81 | 5.03 | 5.67 | 4.26 | 3.89 | 2.04 | 0.215 | 3.71
50 | CCGACTGGGGCATAAGGTTACAATAAGCCAGCCC | 1.61 | 1.66 | 1.08 | -0.313 | 1.18 | 1.95 | 0.977 | -0.296
51 | CCTAGAAGGCCAATCTGGGTCACTCAAGGCTTGA | 2.78 | 1.98 | 2.37 | 0.567 | 1.55 | 4.27 | 0.262 | 0.0868
52 | TGAATGAGGTTATAAGATCAGGGTACGTTGCAAA | 0.678 | 1.49 | 1 | 0.96 | 2.09 | 2.04 | 0.622 | 1.73
53 | CCTACCGGGCCAAAAAGGTCATTGATGCCGATAA | 4.59 | 4.5 | 3.96 | 0.185 | 4.6 | 3.29 | 1.04 | 3.13
54 | TCATATAGGTAAAAGGTGAAGGTCGGTGTGGTAA | 2.64 | 2.21 | 1.23 | 1.73 | 3.05 | 1.94 | 1.05 | 0.941
55 | CCTCGGAGGACAGAAGGTCAGAGCGGTCCGCTTT | 3.61 | 3.59 | 3.6 | 0.0416 | 1.82 | 2.35 | -0.136 | 0.0325
56 | AGAACGAGGGCAATGAGTTGATAGCTCGGGTGGC | 0.713 | 0.827 | 1.26 | 1.77 | 0.484 | 0.779 | -0.312 | 2.69
